Experimental data from PubChem BioAssay (EPA / NIEHS).
Inconclusive results are not listed. Calls of active or inactive are those of the source. The calls were made as follows, unless noted: active = hit-call score of the fitted dose curve at least 0.9, where 1 is the maximum; inactive = score below 0.9.

Columns and labels:
[1] = CCTE_Shafer_MEA_dev_LDH: CCTE's Lactate Dehydrogenase Assay for Cytotoxicity in the Neural Network Formation Assay, Shafer Lab (AID 2284068; active = hit-call score of the fitted dose curve at least 0.9, where 1 is the maximum;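 also: exposure for twelve days from plating with re-dosing on DIV 5 and 9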)
Method in brief: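 Developing rat cortical networks on MEA plates are exposed to compound for 12 days from plating. LDH activity is measured spectrophotometrically, with DMSO as baseline.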

[2] = CCTE_Shafer_MEA_dev_AB: CCTE's Alamar Blue Assay for Cytotoxicity in the Neural Network Formation Assay, Shafer Lab (AID 2284083; active = hit-call score of the fitted dose curve at least 0.9, where 1 is the maximum;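 also: resazurin reduction fluorescence as viability of cultured neurons; twelve days of exposure from plating with re-dosing on DIV 5 and 9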)
Method in brief: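 Cytotoxicity companion to the developmental MEA: primary rat cortical neurons, 12-day exposure starting day 0, compound refreshed DIV 5 and 9; resazurin fluorescence, fitted against DMSO vehicle.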

[3] = CCTE_Shafer_MEA_acute_LDH: CCTE's Lactate Dehydrogenase Assay for Cytotoxicity in the Neural Acute Assay, Shafer Lab (AID 2284086; active = hit-call score of the fitted dose curve at least 0.9, where 1 is the maximum;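 also: active means LDH release rises above DMSO vehicle level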)
Method in brief: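 Cytotoxicity readout: spectrophotometric LDH activity in supernatant of rat primary cortical neurons, post-plating day 13 or 15, sampled after 40 min compound exposure; signal gain relative to DMSO baseline.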

[4] = CCTE_Shafer_MEA_dev_mutual_information_norm: CCTE's Neural Network Formation Assay for Mutual Information Normalization, Shafer Lab (AID 2284091)
Method in brief: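 Neurons from rat cortex were seeded at 1.5 x 10^5 cells/well onto PEI-coated MEAs in a laminin drop, then exposed to compound from day 0 for twelve days. Network recordings on four days gave mutual information, summarised by AUC relative to DMSO.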

[5] = UKN4_HCS_LUHMES_neurite_outgrowth: University of Konstanz (UKN) Leist Lab Neurite Outgrowth Assay in human LUHMES cells (UKN4) (AID 2284206); conditions: actives raise or lower the signal
Method in brief: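 Neurite area in dopaminergic-model LUHMES neurons is measured by high-content imaging of calcein-AM after 24 h treatment starting shortly after day-2 replating; Hoechst staining tracks viability.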

[6] = IUF_NPC1a_proliferation_area_72hr: Leibniz Research Institute for Environmental Medicine (IUF) 72-hour Neural Progenitor Cell Proliferation Area Assay (NPC1a) (AID 2284208)
Method in brief: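 Spheres of 0.3 mm are plated singly in growth-factor medium and exposed from day 0. After three days at 37C and 5% CO2, sphere area is measured by phase contrast imaging, with activity referenced to DMSO.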

[7] = IUF_NPC1_viability_72hr: Viability Assessment at 72 hours in the Leibniz Research Institute for Environmental Medicine (IUF) Neural Progenitor Cell Proliferation Assay (NPC1) (AID 2284209)
Method in brief: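 Three-day continuous exposure of human neural progenitor spheres under EGF/FGF-driven proliferation; cell viability scored by alamar blue signal versus DMSO.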

[8] = CCTE_Mundy_HCI_Cortical_Synap_Neur_Matur_NeuriteSpotCountPerNeuriteLength: CCTE's Synaptogenesis and Neurite Maturation Assay in rat cortical cells for Neurite Spot Count per Neurite Length, Mundy Lab (AID 2284210)
Method in brief: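 Read-out: synaptophysin puncta counted along MAP2-stained neurites, normalised to neurite length, by automated high-content imaging. Rat cortical cells; AraC DIV 5; chemical dosing DIV 7; termination DIV 12. DMSO baseline.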

[9] = CCTE_Mundy_HCI_Cortical_Synap_Neur_Matur_BPCount: CCTE's Synaptogenesis and Neurite Maturation Assay in rat cortical cells for Branch Point Count, Mundy Lab (AID 2284211)
Method in brief: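 In this multiplexed morphology assay, cortical cells from rat receive chemicals at DIV 7 and are fixed at DIV 12, then immunostained and imaged; branch points are counted, with DMSO as baseline.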

[10] = CCTE_Mundy_HCI_Cortical_NOG_NeuriteCount: CCTE's Neurite Outgrowth Assay in rat cortical cells for Neurite Count, Mundy Lab (AID 2284212);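 also: cells fixed about two days after chemical exposure began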
Method in brief: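 Rat cortical primary cells; compound added 2 h post-plating, 1/10 dilution of working solution. Anti-betaIII-tubulin/AF488 ICC; ArrayScan neurite count vs DMSO.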

[11] = CCTE_Mundy_HCI_Cortical_Synap_Neur_Matur_NeuriteLength: CCTE's Synaptogenesis and Neurite Maturation Assay in rat cortical cells for Neurite Length, Mundy Lab (AID 2284214)
Method in brief: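 DMSO-normalised neurite length, from high-content imaging of anti-MAP2-stained rat cortical cells fixed at DIV 12. Glia were suppressed with AraC (DIV 5) before chemical exposure from DIV 7.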

[12] = CCTE_Mundy_HCI_Cortical_Synap_Neur_Matur_NeuriteSpotCountPerNeuron: CCTE's Synaptogenesis and Neurite Maturation Assay in rat cortical cells for Neurite Spot Count per Neuron Count, Mundy Lab (AID 2284215)
Method in brief: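 Rat cortical primary cultures; AraC DIV 5 to arrest glia; dosing + media change DIV 7; fixed DIV 12. Anti-MAP2/anti-synaptophysin, Hoechst nuclei; HCI puncta count per neuron, positive fitting direction vs DMSO.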

[13] = CCTE_Mundy_HCI_Cortical_Synap_Neur_Matur_SynapseCount: CCTE's Synaptogenesis and Neurite Maturation Assay in rat cortical cells for Synapse Count, Mundy Lab (AID 2284218)
Method in brief: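 Endpoint: synapses/neuron by HCI (synaptophysin puncta on MAP2-labelled neurites, Hoechst nuclei). Rat primary cortical cells, AraC DIV 5, dosed DIV 7, fixed DIV 12; DMSO negative control.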

[14] = CCTE_Mundy_HCI_Cortical_Synap_Neur_Matur_NeuriteCount: CCTE's Synaptogenesis and Neurite Maturation Assay in rat cortical cells for Neurite Count, Mundy Lab (AID 2284222);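 also: exposure from day 7 to day 12 in vitro with readout at day 12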
Method in brief: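 In this multiplexed morphology readout, rat primary cortical neurons are fixed at DIV 12 following dosing at DIV 7 and stained for MAP2, synaptophysin and nuclei. High-content image analysis yields neurite count.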

[15] = CCTE_Mundy_HCI_Cortical_Synap_Neur_Matur_CellBodySpotCount: CCTE's Synaptogenesis and Neurite Maturation Assay in rat cortical cells for Cell Body Spot Count, Mundy Lab (AID 2284223)
Method in brief: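 Rat cortical neurons; AraC @ DIV 5; dose + media change DIV 7; fix DIV 12; anti-MAP2/anti-synaptophysin IF, Hoechst; HCI count of soma synaptophysin puncta/neuron; DMSO = negative control.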

[16] = CCTE_Mundy_HCI_hNP1_Pro_ResponderAvgInten: CCTE's Proliferation Assay in human neuroprogenitor cells, Mundy Lab (AID 2284224; active = hit-call score of the fitted dose curve at least 0.9, where 1 is the maximum;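 also: human neural progenitor cells hNP1 derived from WA09 embryonic stem cells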)
Method in brief: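 Proliferation read as average intensity of BrdU-positive cells, imaged at 26.25 h post-dosing: chemical exposure started after 40–44 h culture, BrdU during final 4 h, paraformaldehyde fixation. Positive-direction fit relative to DMSO.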

[17] = UKN4_HCS_LUHMES_cell_viability: Viability Assessment in the University of Konstanz (UKN) Leist Lab Neurite Outgrowth Assay in human LUHMES cells (UKN4) (AID 2284232)
Method in brief: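 Measured in replated, 2-day-differentiated LUHMES cells treated 24 h; stained 30 min with H-33342 and calcein-AM before high-content imaging.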

[18] = CCTE_Mundy_HCI_Cortical_NOG_NeuronCount: CCTE's Neurite Outgrowth Assay in rat cortical cells for Neuron Count, Mundy Lab (AID 2284236; active = hit-call score of the fitted dose curve at least 0.9, where 1 is the maximum;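 also: neurons counted by imaging betaIII-tubulin and Hoechst stained cortical cells; cells exposed to compound for about 48 hours before fixation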)
Method in brief: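 Read-out: neuron number by high-content imaging of betaIII-tubulin (Alexa Fluor-488) and Hoechst-labelled rat primary cortical cells.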

[19] = CCTE_Mundy_HCI_hNP1_Casp3_7: CCTE's Caspase-Glo 3/7 Assay in human neuroprogenitor cells for Apoptosis, Mundy Lab (AID 2284240)
Method in brief: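 Luminescent caspase-3/7 readout, 26.5 h post-dose, in human neural progenitor cells from WA09 embryonic stem cells. Cells grew 40–44 h at 37 °C, 5% CO2 before chemical addition. Activity analysed as signal increase over DMSO baseline.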

[20] = CCTE_Mundy_HCI_hNP1_CellTiter: CCTE's Cell Titer-Glo 2 Assay in human neuroprogenitor cells for Viability, Mundy Lab (AID 2284241; active = hit-call score of the fitted dose curve at least 0.9, where 1 is the maximum)
Method in brief: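 Viability read as luminescent ATP content (CellTiter-Glo, 30 min room temperature) twenty-four hours after dosing, relative to DMSO. Cells: WA09-derived hNP1 neuroprogenitors on poly-L-ornithine/laminin, plated 40 to 44 hours before chemical.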

[21] = IUF_NPC2a_radial_glia_migration_72hr: Leibniz Research Institute for Environmental Medicine (IUF) 72-hour Neural Progenitor Cell Migration Assay for Radial Glia Migration (NPC2a) (AID 2284299)
Method in brief: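 Spheres of human primary neural progenitors migrate on poly-D-lysine/laminin under compound exposure at 37C, 5% CO2. The 72 h radial glia migration distance comes from brightfield images, measured manually.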

[22] = IUF_NPC2b_neuronal_migration_120hr: Leibniz Research Institute for Environmental Medicine (IUF) 120-hour Neural Progenitor Cell Migration Assay for Neuron Migration (NPC2b) (AID 2284300)
Method in brief: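 Read-out is mean distance from sphere edge to each TUBB3-positive neuron at 120 h, expressed relative to radial glia migration distance and to DMSO baseline. Single 0.3 mm human NPC spheres differentiated on laminin under continuous compound exposure.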

[23] = IUF_NPC3_neuronal_differentiation_120hr: Leibniz Research Institute for Environmental Medicine (IUF) 120-hour Neuronal Differentiation Assay (NPC3) (AID 2284301)
Method in brief: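 hNPC spheres, PDL/laminin, DMEM/F12 3:1 + 1% N2, 37C, 5% CO2; 7 concentrations + solvent control, 5 d exposure, half-change day 3. Fix 120 h; TUBB3/Hoechst ICC, CNN neuron calling; % neurons vs nuclei, DMSO-normalized.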

[24] = IUF_NPC4_neurite_length_120hr: Leibniz Research Institute for Environmental Medicine (IUF) 120-hour Neuronal Morphology Assay for Neurite Length (NPC4) (AID 2284302)
Method in brief: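 hNPC spheres (0.3 mm, fetal brain GW 16-19) on PDL/laminin, DMEM:F12 3:1 + 1% N2, 37C 5% CO2; 7 concs + solvent control, day 0-5, half medium change d3; fix 120 h, TUBB3 ICC, mean neurite length um vs DMSO.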

[25] = IUF_NPC5_oligodendrocyte_differentiation_120hr: Leibniz Research Institute for Environmental Medicine (IUF) 120-hour Oligodendrocyte Differentiation Assay (NPC5) (AID 2284304; active = hit-call score of the fitted dose curve at least 0.9, where 1 is the maximum;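 also: primary human fetal neural progenitor spheres plated to migrate and differentiate; share of O4-positive cells among Hoechst nuclei found by CNN image analysis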)
Method in brief: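 Oligodendrocyte differentiation was scored after 120 h as the O4-positive share of Hoechst-stained nuclei across the neurosphere migration area, using a trained convolutional neural network on high-content fluorescence images. Human fetal neural progenitor spheres were dosed from day 0, normalised to DMSO.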

[26] = IUF_NPC2-5_cytotoxicity_72hr: Cytotoxicity Assessment at 72 hours in the Leibniz Research Institute for Environmental Medicine (IUF) Neural Progenitor Cell Migration and Differentiation Assay for Cytotoxicity (NPC2-5) (AID 2284306; active = hit-call score of the fitted dose curve at least 0.9, where 1 is the maximum;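 also: LDH release into supernatant measured by resorufin fluorescence marking membrane damage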)
Method in brief: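 hNPC spheres (0.3 mm), PDL/laminin, DMEM/F12 3:1 + 1% N2; cpd from d0, 7 concs + SC, DMSO max 0.1%; half-medium refresh d3. Readout: supernatant LDH via resorufin fluorescence (RFU), 72 h; gain-of-signal fit.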

[27] = IUF_NPC2-5_cytotoxicity_120hr: Cytotoxicity Assessment at 120 hours in the Leibniz Research Institute for Environmental Medicine (IUF) Neural Progenitor Cell Migration and Differentiation Assay (NPC2-5) (AID 2284307; active = hit-call score of the fitted dose curve at least 0.9, where 1 is the maximum)
Method in brief: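 Sphere plating starts differentiation and exposure together at day 0. Compound solution is half-replaced on day 3. At 120 h, medium supernatant is taken for an LDH membrane-integrity read based on resazurin reduction to resorufin fluorescence.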

[28] = IUF_NPC2-5_cell_number_120hr: Cell Number Assessment at 120 hours in the Leibniz Research Institute for Environmental Medicine (IUF) Neural Progenitor Cell Migration and Differentiation Assay (NPC2-5) (AID 2284308);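 also: count of Hoechst-stained nuclei in migration zone around plated human neural progenitor spheres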
Method in brief: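 hNPC spheres, one per well, PDL/laminin, N2 medium, 37C, 5% CO2. Dosing day 0 → half-medium change with fresh compound day 3 → fix 120 h. Readout: Hoechst+ nuclei count, migration area; 7 concentrations plus solvent control.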

[29] = IUF_NPC2-5_viability_120hr: Viability Assessment at 120 hours in the Leibniz Research Institute for Environmental Medicine (IUF) Neural Progenitor Cell Migration and Differentiation Assay (NPC2-5) (AID 2284312)
Method in brief: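 Human fetal neural progenitor spheres (0.3 mm) plated on poly-D-lysine/laminin in N2 differentiation medium, exposed 120 h with half-medium refresh at day 3. Viability by alamar blue resazurin fluorescence; 7 concentrations, DMSO max 0.1%.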

[30] = CCTE_Mundy_HCI_iCellGluta_NOG_NeuriteLength: CCTE's Neurite Outgrowth Assay in iCellGluta cells for Neurite Length, Mundy Lab (AID 2284318; active = hit-call score of the fitted dose curve at least 0.9, where 1 is the maximum)
Method in brief: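 Automated high-content imaging of betaIII-tubulin (Alexa Fluor-488) and Hoechst-stained cells gave neurite length, normalized to the DMSO baseline.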

[31] = IUF_NPC1_cytotoxicity_72hr: Cytotoxicity Assessment at 72 hours in the Leibniz Research Institute for Environmental Medicine (IUF) Neural Progenitor Cell Proliferation Assay (NPC1) (AID 2284332; active = hit-call score of the fitted dose curve at least 0.9, where 1 is the maximum;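 also: rising LDH signal means more cytotoxicity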)
Method in brief: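 Readout is fluorescence from LDH-dependent resazurin conversion, sampled from culture medium after compound contact lasting 72 h. Each well holds one 0.25-0.35 mm human progenitor sphere kept at 37C, 5% CO2 with EGF and FGF.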

[32] = CCTE_Mundy_HCI_iCellGluta_NOG_NeuronCount: CCTE's Neurite Outgrowth Assay in iCellGluta cells for Neuron Count, Mundy Lab (AID 2284340; active = hit-call score of the fitted dose curve at least 0.9, where 1 is the maximum;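 also: cells fixed about 48 h after compound addition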)
Method in brief: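 Neuron count read by automated high-content imaging of Hoechst 33342 and betaIII-tubulin/Alexa Fluor-488 labelling in human iPSC glutamatergic neurons. Activity fitted relative to DMSO.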

[33] = CCTE_Mundy_HCI_iCellGluta_NOG_NeuriteCount: CCTE's Neurite Outgrowth Assay in iCellGluta cells for Neurite Count, Mundy Lab (AID 2284342; active = hit-call score of the fitted dose curve at least 0.9, where 1 is the maximum;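 also: chemical exposure about 48 hours starting 2 hours after plating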)

Measured: AC50

O=C1CC2(CCCC2)CC(=O)N1CCCCN1CCN(c2ncccn2)CC1
active: [2] 15 µM | [5] 15.3 µM | [10] 11.9 µM
inactive: all other assays above
